Records with an inconclusive call do not appear. Calls of active or inactive are those of the source. Calls follow the shape of the dose curve; as a rule, active = well fitted inhibition curve with a large enough effect in the repeat runs; inconclusive = weak or mixed curves; inactive = no such curve, though single readings can be large or run the other way.
Potency is read from the fitted curve at half-maximal effect.

The target of this experiment is Cytochrome P450 2C19 (Homo sapiens) (UniProt P33261). Kind of experiment: Cytochrome P450 Family 2 Subfamily C Member 19 (CYP2C19) small molecule antagonists: luciferase reporter qHTS assay (AID 1671197). Also: nearly all actives have a fitted effect of over 65% in size. As to conditions: P450-Glo CYP2C19 enzyme, luciferin luminescence, 1 h; series mostly up to 115 µM. From the text: National Center for Advancing Translational Sciences [NCATS]
Cytochrome P450 2C19 (Homo sapiens), sequence (P33261 whole entry, looked up): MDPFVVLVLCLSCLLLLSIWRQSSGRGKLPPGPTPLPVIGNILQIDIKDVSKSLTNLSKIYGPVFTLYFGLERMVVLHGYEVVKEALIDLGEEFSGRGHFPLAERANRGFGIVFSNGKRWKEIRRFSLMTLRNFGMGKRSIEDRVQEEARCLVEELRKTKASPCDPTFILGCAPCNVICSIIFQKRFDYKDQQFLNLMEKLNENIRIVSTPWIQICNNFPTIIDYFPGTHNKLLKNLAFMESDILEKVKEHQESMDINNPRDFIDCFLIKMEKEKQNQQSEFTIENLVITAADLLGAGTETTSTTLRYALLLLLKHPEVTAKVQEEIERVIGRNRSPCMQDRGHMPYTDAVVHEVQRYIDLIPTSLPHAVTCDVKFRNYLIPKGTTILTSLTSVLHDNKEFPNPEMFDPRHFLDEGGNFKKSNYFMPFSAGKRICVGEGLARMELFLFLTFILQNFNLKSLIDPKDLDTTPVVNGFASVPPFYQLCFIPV
U.S. Environmental Protection Agency [EPA]
National Institutes of Environmental Health Sciences [NIEHS]
National Toxicology Program [NTP]
U.S. Food and Drug Administration [FDA]
Cytochrome P450 (CYP) enzymes are membrane-bound hemeproteins that play a key role in metabolism of drugs and xenobiotics. Evaluation of the effect of chemicals on CYP isozymes is useful to minimize the adverse drug reactions and toxicities in drug development process. Tox21 chemicals were tested for their effect on CYP enzyme activities by using P450-Glo (TM) screening systems (Promega Corporation, Madison, WI). These systems provide a luminescent method containing proluciferin substrates and are converted to luciferin products by CYP isozymes. The luciferin products formed are detected with a luciferin detection reagent, and the amount of light produced is proportional to CYP activity. P450-Glo (TM) CYP2C19 screening system (Catalog. No. V9880) was used to detect the compounds that interfere in CYP2C19 activity. The positive control compound used for CYP2C19 assay is ketoconazole (Sigma-Aldrich, St. Louis, MO).
Tox21 Assay Protocol Summary:
Two ul of enzyme-substrate mix was dispensed into medium binding white/solid 1536-well plates (Greiner Bio-One North America Inc., Monroe, NC) using a BioRaptr Flying Reagent Dispenser (FRD, Beckman Coulter, Brea, CA). Compounds dissolved in DMSO and positive control (ketoconazole) were transferred to the assay plates at 23 nl using a Pintool station (Wako, San Diego, CA). The assay plates were incubated at room temperature for 10 min. Then 2 ul of NADPH regeneration solution was added to each well of the assay plates using an FRD and incubated at 37C for 1 h. The reaction was stopped by adding 4 ul of detection reagent using an FRD and after 20 min incubation at room temperature the luminescence signal was measured using a ViewLux plate reader (Perkin Elmer, Shelton, CT). Data were expressed as relative luminescence units.
A general note: A reporter such as luciferase makes a cellular process visible.
`CC(C)(C)c1ccc(OCC2CO2)cc1` (stereo not given): the Potency is 64.6 µM (active). Turning to `CC(=O)c1ccc2c(c1)[C@H](NC(=O)c1ccc(F)cc1)[C@@H](O)C(C)(C)O2`, the Potency entry is “inactive”.

In the case of `Oc1ccc(C(O)CNCCCCCCNCC(O)c2ccc(O)c(O)c2)cc1O` (stereo not given), the Potency entry was “inactive”. With `CCOc1ccc(NC(=O)CC(C)=O)cc1`, the Potency is 56.4 µM (active).

Consider `CCOc1cc(OCC)c(C(=O)CCC(=O)O)cc1OCC`, for which the Potency result is “inactive”. With `Cc1c(Cn2ccnc2)c2ccccc2n1CCC(=O)O`, the Potency is 34.7 µM (active). The result for `Cc1ccc(C(N)=O)cc1N` reads 44.8 µM (active). With `CCCCc1cc2ccccc2c(OCCN(C)C)n1`, the Potency result is “inactive”.

With `CN1CCC(=C2c3ccccc3C=Cc3ccccc32)CC1`, the Potency is 24.5 µM (active). The result for `CC(C)NCC(O)c1cc(O)cc(O)c1` (stereo not given) reads “inactive”. Take `CC1=CCC(C(C)C)C=C1` (stereo not given): the Potency was 79.6 µM (active).

`CCN(CC)CCc1nc(-c2ccccc2)no1`: the Potency result is “inactive”. Under `Cc1ccc(O)c([C@H](CCN(C(C)C)C(C)C)c2ccccc2)c1` stands 24.5 µM (active); under `C1CCC2OC2C1` (stereo not given), “inactive”; under `CC[C@H](C)[C@@H](C(=O)O)n1sc2ccccc2c1=O`, “inactive”. As for `Cc1ccccc1N=Nc1ccc(N=Nc2c(O)ccc3ccccc23)c(C)c1`, the Potency is 34.7 µM (active). Regarding `Cc1cccc(Oc2ccccc2)c1`, the Potency is 69.2 µM (active). The result for `Oc1ccc2c(c1)OCO2` reads 19.9 µM (active); that for `O=C(C(=O)c1ccc(Br)cc1)c1ccc(Br)cc1`, 0.352 µM (active); that for `O=C(O)C(c1ccc(Cl)cc1)c1ccc(Cl)cc1`, 28.3 µM (active). Turning to `O=[N+]([O-])c1cccc(Cl)c1Cl`, the Potency entry was “inactive”. With `CCCCCCCCC(CO)CCCCCC` (stereo not given), the Potency was 31.7 µM (active). With `COC(=O)CSc1cc(N=c2sc(=O)n3n2CCCC3)c(F)cc1Cl`, the Potency was 31.7 µM (active).

In the case of `O=C(NN1CCCC1)NS(=O)(=O)c1ccc(Cl)cc1`, the Potency entry was “inactive”.

As for `CN1CCN(C2=Nc3ccccc3Sc3ccc(Cl)cc32)CC1`, the Potency was 21.9 µM (active). Under `C=CC(=O)OCCOC(=O)CCC(=O)O` stands “inactive”.

Take `CCOC(=O)C1=C(C)NC(C)=C(C(=O)OC)C1c1cccc([N+](=O)[O-])c1` (stereo not given): the Potency was 1.55 µM (active). Under `CCN(CC)C(C)=O` stands “inactive”. Turning to `CN1CCN(C2=Nc3cc(Cl)ccc3Nc3ccccc32)CC1`, the Potency entry was “inactive”. The result for `O=C(O)c1cccc(N(Cc2cccnc2)c2ccc(OC(F)F)c(OC(F)F)c2)c1` reads 35.6 µM (active); that for `Cc1cc(CC(=O)O)c(C)n1-c1ccc(Cl)cc1`, 7.76 µM (active); that for `CCCCCCCCCCCCC(=O)O`, 71.3 µM (active). The result for `CC(C)(C)c1ccc(S)cc1` reads 50.2 µM (active). Regarding `CC[C@H](C)[C@H](N)C(=O)O`, the Potency result is “inactive”. Under `CC(C)c1ccc2c(C(C)C)cc(C(C)C)c(S(=O)(=O)O)c2c1` stands “inactive”; under `C=Cc1c(C)c2cc3[nH]c(cc4nc(cc5nc(cc1[nH]2)C(C)=C5CCC(=O)O)C(CCC(=O)O)=C4C)c(C)c3C=C`, “inactive”; under `CCCCCC/C=C/C=O`, 71 µM (active). Under `CCN(CC)C(C)CN1c2ccccc2Sc2ccccc21` (stereo not given) stands 34.7 µM (active); under `NC(N)=N/N=C/c1c(Cl)cccc1Cl`, “inactive”. With `O=C1c2cccc(O)c2C(=O)c2c(O)cc(CO)cc21`, the Potency result is “inactive”.
